From PubChem BioAssay
An excerpt weighted towards active compounds, which were near 3.6% of everything screened.
HepG2 tox: counter-screen for TGF-b inhibitors: cytotoxicity in HepG2 cells; HepG2 CAGA-GFP viability, ATP luminescence, 18 h; Potency, µM (doses to about 46.1 µM), for the others: at the highest dose activity change, negative = cytotoxicity, most hits filed as cytotoxic; actives 0.76% (n = 410,000); AID 588856
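HepG2 CAGA-GFP cells (1000/well, DMEM with 1% FBS) received compound, then TGF-beta at 500 pg/mL final, and were incubated 18 hours at 37 degrees C. Viability was read by CellTiter-Glo luminescence. Media-only wells were set as complete cell-killing and DMSO as no toxicity.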
Nrf2 activator: activators of Nrf2 (ARE) signaling; AREc32 ARE-luciferase reporter (MCF7-derived line), luminescence, 24 h; Potency, µM (highest dose often 46.1 µM), for the others: top-dose activation, hits mostly activators; actives 0.31% (n = 410,000); AID 624171; also: % of control where 0% means no effect; nearly all actives have a fitted effect of over 65% in size
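ARE activation measured as luciferase luminescence (Steady-Glo, 30 min RT) in AREc32_Fluc cells after 24 hr compound exposure at 37 deg C, 5% CO2; cells seeded overnight at 1000/well in OPTI-MEM, 5% FBS.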
Nrf2 block: blocks Nrf2 signaling | A549 ARE-Fluc reporter, luciferase luminescence, 18-24 h | actives 2.1% (n = 360,000) | Potency, µM (doses to about 46 µM), inactives show top-dose activity change, negative = inhibition, actives largely listed as inhibitors | AID 504444; also: % is scaled to controls: 0 for no effect and ±100 for the full control effect; nearly all actives have a fitted effect of over 60% in size
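Cells were seeded and rested 2 h, then exposed to compounds for 18-24 h. CellTiter-Fluor was read first as a viability measure. BugLite was added 15 min before the final luminescent read of ARE-luciferase activity in A549 cells.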
A549 viability: counter-screen for Nrf2 inhibitors: cytotoxicity in A549 cells | A549 ARE-Fluc cells, CellTiter-Fluor viability, 18-24 h | actives 0.16% (n = 390,000) | Potency, µM (highest dose often 46 µM), inactives show top-dose activity change, negative = cytotoxicity, actives largely listed as inhibitors; also: % is scaled to controls: 0 for no effect and ±100 for the full control effect
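Cytotoxicity counterscreen: CellTiter-Fluor fluorescence was measured in A549 ARE_Fluc cells after 18-24 h of compound exposure in a concentration series. The subsequent BugLite luminescent read reports ARE-luciferase activity.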
TGFb inhibitor: TGF-b pathway inhibition; actives 1.2% (n = 410,000); HepG2 CAGA-GFP TGF-b/SMAD3 reporter, GFP fluorescence, 18 h; TGF-beta stimulated, 500 pg/mL final; Potency, µM (titrated, usually from 46.1 µM), for the others: top-dose activity, negative = inhibition, hits mostly inhibitors; also: % is scaled to controls: 0 for no effect and ±100 for the full control effect; nearly all actives have a fitted effect of over 65% in size
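HEPG2 CAGA-GFP reporter cells (1000/well, DMEM with 1% FBS) received compounds, then recombinant TGF-beta at 500 pg/mL final for 18 hours at 37 degrees C. Per-cell GFP summed per well was normalised to unstimulated and stimulated DMSO controls before curve fitting.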
* marks the source's active call; other numbers are inactive results; ? = inconclusive; / = no result shown; ! = a repeat was not active; [ ] = remark or other dose. Calls follow the shape of the dose curve; as a rule, active = well fitted curve in the direction sought with a large enough effect; inconclusive = small, poorly fitted or top-dose-only effect, or another doubt; inactive = no such curve, though single readings can be large; an effect the other way counts as inactive or inconclusive. Potency is read from the fitted curve at half-maximal effect.

SMILES	HepG2 tox	Nrf2 activator	Nrf2 block	A549 viability	TGFb inhibitor
Cc1ccc(CNC(=O)Cn2c(SCC(=O)Nc3ccc(F)cc3)nc3ccccc32)cc1	7.1µM*	-1%	/	?	?
COC(=O)c1cccnc1-n1c(=O)c2cccnc2n(CC(=O)Nc2cccc(C(F)(F)F)c2)c1=O	-15%	1%	-11%[9.27 µM]	1%	-32%
COc1ccc(CCNC(=O)NCCc2c[nH]c3ccccc23)cc1OC	-14%	-2%	?	1%	3%
Cc1ccc(NCc2nc3ccccc3n2CCOc2ccccc2)cc1	-29%	5%	?	-20%	18µM*!
CC(=O)N1c2ccc(S(=O)(=O)N3CCC(C(=O)Nc4cccc(Cl)c4)CC3)cc2CC1C (configuration not stated)	3%	-1%	2.1µM*	-12%	?
CCN(CC)c1ccc(/C=C/c2ccc3ccccc3n2)cc1	3.2µM*	/	/	/	2.5µM*
N#C/C(=C/c1ccc(Sc2nc3ccccc3[nH]2)o1)c1ccccc1F	-24%	16%	?	?	?
O=C(Nc1cnc2ccccn2c1=O)c1ccc(Cl)cc1Cl	0%	-1%	?	-6%	2%
CN1CCN(Cc2cc(Cl)c3cccnc3c2OC(=O)c2cccs2)CC1	-73%	25%	2%	-16%	-79%
O=C(CCNc1cc(Cl)cc(Cl)c1)c1cccs1	-4%	6.3µM*	9%	7%	?
C=CCOc1ccc(C2C3=C(CCCC3=O)N(CC(=O)O)C3=C2C(=O)CCC3)cc1OCC	0%	0%	-17%	-15%	2%
CC(=O)/C=C(\C)Nc1ccccc1O	-93%	-3%	-29%	-10%	-28%
O=C(Nc1ccccc1C(=O)N/N=C/c1ccco1)c1ccc(Cl)cc1	-55%	?	2%	19%	-10%
O=C(c1cccs1)c1sccc1Cc1ccccc1	-21%	11%	25%	6%	0%
O=C(CSC1=NCCS1)c1ccc(Cl)cc1	-3%	2%	13µM*	-19%	-17%
CCN1CCCC1CNC(=O)c1ccc2c(c1)NC(=O)/C(=C\c1ccc(OC)c(OC)c1)S2 (configuration not stated)	13µM*	7%	6%	3%	13µM*
O=C(NCCSCc1ccccc1)c1ccc(C2SCC(=O)N2Cc2ccccc2)cc1 (configuration not stated)	-19%	3%	10µM*	-7%	?
O=C(N/N=C/C(Cl)=C\c1ccccc1)c1cccs1	-5%	11µM*	?	-12%	0%
O=[N+]([O-])/C=C\c1ccc(N2CCCC2)c(F)c1	-35%	0%	?	-3%	11µM*
COc1ccc(OC)c(NC(=O)CSc2c3c(nc4cc(Cl)ccc24)CCCC3)c1	-46%	?	1%	-7%	10µM*
COc1ccc(NC(=S)NC(NC(=O)/C=C/c2ccccc2)C(Cl)(Cl)Cl)cc1 (configuration not stated)	-48%	5%	-13%	6%	?
COc1ccccc1NC(=O)c1cnc(SCC(=O)NCCc2ccccc2)n(C)c1=O	-6%	4.5µM*	7%	-4%	23%
CCOc1ccccc1NC(=O)CSc1ncc(S(=O)(=O)c2ccc(C)c(C)c2)c(N)n1	-21%	1%	-8%	0%	8.9µM*
C[C@@H]1CN([C@@H](C)CO)C(=O)CCCn2cc(nn2)CO[C@H]1CN(C)S(=O)(=O)c1ccc(Oc2ccccc2)nc1	33%	-1%	/	/	28%
Cc1ccc(NC(=O)c2ccc(NCc3ccc(F)cc3)nc2)cc1	-54%	0%	14%	0%	-17%
COc1ccc(S(=O)(=O)Cc2ccc(C(=O)NC3CC3)o2)cc1	4%	-1%	1%	-7%	35%
COc1ccc(Br)cc1[C@H]1[C@H]2C=CC[C@@H](C)[C@@H]2C(=O)N1Cc1ccccc1	0%	-1%	21µM*	-17%	-21%
